Values joined by “and” are separate entries in the source; they are usually repeats but may differ in a detail not shown here. Identical values can stand only once. Where a structure was tested more than once in an assay, its records may differ in their call. Active and inactive are the calls of the source. A call without a number means that no potency is given here. Calls follow the shape of the full dose curve. Starred links: 1 amine or outer side, 2 acyl side, 3 side chain; linkers in the order of their positions; H or OH if unused. Positions of bridges follow the written chain, without caps; N, C: chain ends. Non-standard residues stand in square brackets, D forms with d. Residues, ends and D or L forms follow the SMILES beside them. Chains are numbered I, II in the order given. Actinocin(9to1) = Cc1c2oc3c(C)ccc(C(=O)[*:1])c3nc-2c(C(=O)[*:2])c(N)c1=O; NMeV = CN[C@H](C(=O)O)C(C)C; Sar = CNCC(=O)O
Potency is read from the fitted curve at half-maximal effect.

Sequence of Thyrotropin-releasing hormone receptor (Homo sapiens) (P34981 whole entry, looked up): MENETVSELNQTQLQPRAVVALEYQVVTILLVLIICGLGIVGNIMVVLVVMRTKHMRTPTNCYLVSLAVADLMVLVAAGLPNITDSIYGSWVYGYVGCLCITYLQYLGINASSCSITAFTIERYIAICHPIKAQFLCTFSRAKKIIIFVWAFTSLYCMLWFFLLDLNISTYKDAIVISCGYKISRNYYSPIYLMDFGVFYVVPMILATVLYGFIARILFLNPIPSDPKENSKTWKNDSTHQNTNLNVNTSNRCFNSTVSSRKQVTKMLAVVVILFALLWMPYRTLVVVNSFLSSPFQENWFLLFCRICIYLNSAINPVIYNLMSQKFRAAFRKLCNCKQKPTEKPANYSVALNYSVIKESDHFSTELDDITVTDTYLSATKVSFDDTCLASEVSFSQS

This assay concerns the target Thyrotropin-releasing hormone receptor (Homo sapiens) (UniProt P34981). The assay can be described thus: qHTS assay to identify small molecule agonists of the thyrotropin-releasing hormone receptor (TRHR) signaling pathway (AID 1346891).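 As to activation: HEK293 cells expressing TRHR with calcium dye readout.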 Conditions: TRHR-HEK293 calcium fluorescence, agonist mode; series mostly up to 57.6 µM; activation: at the top concentration. The text has this: National Center for Advancing Translational Sciences [NCATS] NIH Chemical Genomics Center [NCGC] U.S. Environmental Protection Agency [EPA] National Institutes of Environmental Health Sciences [NIEHS] National Toxicology Program [NTP] Assay overview: Thyrotropin-releasing hormone (TRH) receptor (TRHR) is a G-protein-coupled receptor which binds the tripeptide thyrotropin releasing hormone. TRHR is found in the brain and, when bound by TRH, acts (through phospholipase C) to increase intracellular inositol trisphosphate. It plays a crucial role in the anterior pituitary where it controls the synthesis and secretion of thyroid stimulating hormone and prolactin. The TRHR-Hek293 assay is a cell-based assay, and it has the potential to screen G protein-coupled receptors. A compound/drug can either activate (agonist) or suppress (antagonist) GPCRs that can be monitored by levels of intracellular calcium. Using this assay, the Tox21 10K compound library was screened to identify potential TRHR agonists.
Assay Protocol Summary: The TRHR-Hek293 cells were dispensed at 1500cells/4uL/well in 1536-well black-clear bottom plates using a Multidrop dispenser. After the assay plates were incubated at a 37 C/5% CO2 incubator for 18 hours, 4 uL of Dye-Loading Solution was added to each well. The plates were incubated at 37 C for 2 hours. For agonist mode, 23 nL of compounds dissolved in DMSO, positive controls or DMSO only was transferred to the assay plate by a pin tool. The fluorescence intensity in the plates was measured using FDSS 7000EX kinetic plate reader for 3 min at 1 sec intervals. Each test compound was measured at 15 concentrations and in triplicates.
(In general: In qHTS, concentration-response curves come from the screen itself.)
Turning to `O=C(Nc1ccccc1SSc1ccccc1NC(=O)c1ccccc1)c1ccccc1`, the Potency result was “inactive”. Same read-out and setting: the same measure for `NNCCc1ccccc1`: “inactive”. For the compound `CC(C)(C)c1ccc(O)c(C(C)(C)C)c1`, the “activation” value was 20.9% (inactive). Turning to `NC(Cc1ccc(Cl)cc1)C(=O)O` (stereo not given), the activation is 0.0344% [at 0.218 µM] (inactive).

As to `CC(=O)CC(=O)Nc1ccc2[nH]c(=O)[nH]c2c1`, the “activation” value was -0.196% (inactive). `Cc1ccnc2c1NC(=O)c1cccnc1N2C1CC1`: the Potency result is “inactive”.

Consider `COc1ccc(CCN2CCC(Nc3nc4ccccc4n3Cc3ccc(F)cc3)CC2)cc1`, for which the Potency entry is “inactive”. Consider `CC(C)(C)NCC(O)c1cc(O)cc(O)c1` (stereo not given), for which the “activation” value was 2.29% [at 26.5 µM] (inactive). On to `Cc1c2oc3c(C)ccc(C(=O)N[C@@H]4C(=O)N[C@H](C(C)C)C(=O)N5CCC[C@H]5C(=O)N(C)CC(=O)N(C)[C@@H](C(C)C)C(=O)O[C@@H]4C)c3nc-2c(C(=O)N[C@@H]2C(=O)N[C@H](C(C)C)C(=O)N3CCC[C@H]3C(=O)N(C)CC(=O)N(C)[C@@H](C(C)C)C(=O)O[C@@H]2C)c(N)c1=O` (I: T[dV]P[Sar][NMeV] / II: T[dV]P[Sar][NMeV]; ester I:1-I:C, II:1-II:C; linker I:N-II:N via Actinocin(9to1)), for which the Potency result is “inactive”. Turning to `COc1ccc(Cc2cnc(N)nc2N)cc1OC`, the “activation” value was -0.685% [at 26.5 µM] (inactive). For the compound `Cc1cc(Cc2cc(C)cc(C(C)(C)C)c2O)c(O)c(C(C)(C)C)c1`, the Potency result is “inactive”. Still for that read-out and setting: the same measure for `CCCCC(CC)COC(=O)CC(C(=O)OCC(CC)CCCC)S(=O)(=O)O` (stereo not given): “inactive”. Turning to `O=S(=O)(O)c1ccc2nc(-c3ccccc3)[nH]c2c1`, the Potency entry is “inactive”.

Consider `NC(N)=NC(=O)Cc1c(Cl)cccc1Cl`, for which the “activation” value is 0.177% [at 26.5 µM] (inactive). As to `CC(=O)C1=C(C)[C@@H]2C[C@@]3(C1)[C@H](C)CC[C@H]3C2(C)C`, the Potency result was “inactive”. Consider `COc1nc(C)nc(Cl)c1NC1=NCCN1`, for which the “activation” value is -0.0392% [at 26.5 µM] (inactive). As to `CCC(CO)(CO)COCC(CC)(CO)CO`, the “activation” value is 0.213% (inactive). As for `O=C(OCc1ccccc1)c1ccc(O)cc1`, the Potency entry is “inactive”. Consider `O=C(O)c1cc(Cl)cc(Cl)c1`, for which the “activation” value was -0.234% (inactive). The same measure, in the same setting: the result for `Cc1scc2c1N(C(=O)CN1CCN(C)CC1)c1ccccc1NC2=O` reads 0.0102% [at 26.5 µM] (inactive); that for `O=Cc1ccc(Cl)cc1`, 0.0109% (inactive); that for `CCCCC/C=C/CC1CC(=O)OC1=O` (stereo not given), 0.0213% (inactive). In the case of `CC(C)(C)c1cc(C(C)(C)C)c(O)c(C(C)(C)C)c1`, the Potency entry is “inactive”. On to `CN1C(=O)c2ccc([N+](=O)[O-])cc2C1=O`, for which the “activation” value is 0.0216% (inactive). For the compound `CC(C(O)c1ccc(O)cc1)N1CCC(Cc2ccccc2)CC1` (stereo not given), the “activation” value is -0.0173% [at 26.5 µM] (inactive). On to `Cc1cccc2n[nH]nc12`, for which the Potency result was “inactive”.

Turning to `CN(C)c1ccc(C(=C2C=CC(=[N+](C)C)C=C2)c2ccccc2)cc1`, the Potency result is “inactive”. With `C=C(C)C(=O)O`, the Potency entry is “inactive”. Turning to `Oc1c(Cl)cc(Cl)c(Cl)c1Cc1c(O)c(Cl)cc(Cl)c1Cl`, the Potency is 30.8 µM (active) and 34.7 µM (active) and inactive.

For `CC1=CC(=O)c2ccccc2C1=O`, the Potency entry is “inactive”. For the compound `O=C(O)c1cccc(C(=O)O)c1`, the Potency entry was “inactive”. In the case of `CNCCC(Oc1ccc(C(F)(F)F)cc1)c1ccccc1` (stereo not given), the Potency entry is “inactive”. For `C/C=C/c1ccc(OCC)c(O)c1`, the Potency result is “inactive”.

`CCOc1ccc2c(c1)C(C)=CC(C)(C)N2`: the Potency entry was “inactive”. With `Nc1ccc(O)cc1`, the Potency result was “inactive”.

On to `CCC(C)(C)C(=O)O[C@H]1C[C@@H](C)C=C2C=C[C@H](C)[C@H](CC[C@@H]3C[C@@H](O)CC(=O)O3)[C@H]21`, for which the Potency entry was “inactive”. With `O=Nc1ccc(Nc2ccccc2)cc1`, the Potency entry was “inactive”.

In the case of `CCn1c2ccccc2c2cc(N)ccc21`, the Potency result is “inactive”. Same read-out and setting: the same measure for `Oc1c(Cl)cc(Cl)cc1Sc1cc(Cl)cc(Cl)c1O`: 39.6 µM (active) and inactive. Turning to `CCCC(=O)c1ccccc1`, the “activation” value is -0.374% (inactive).

Values taken from PubChem BioAssay (Tox21).
